# Measurements: article PMC7862700, “An all-to-all approach to the identification of sequence-specific readers for epigenetic DNA modifications on cytosine”
# Legend:
# Assay in all cases: DAPPL (digital affinity profiling via proximity ligation, sequencing); 10 mM Tris-HCl pH 7.5, 50 mM NaCl, 1 mM DTT, 4% glycerol, room temperature, 30 min; GST-TFs on glutathione beads, 16-mer random dsDNA library, 0.1% formaldehyde crosslink after washing; high values mean tight binding
# FEV = biological target: T1, FEV (Homo sapiens, UniProt Q99581 1-238); settings: protein: recombinant; tags: N-terminal GST; dsDNA, one strand shown
# T1 sequence: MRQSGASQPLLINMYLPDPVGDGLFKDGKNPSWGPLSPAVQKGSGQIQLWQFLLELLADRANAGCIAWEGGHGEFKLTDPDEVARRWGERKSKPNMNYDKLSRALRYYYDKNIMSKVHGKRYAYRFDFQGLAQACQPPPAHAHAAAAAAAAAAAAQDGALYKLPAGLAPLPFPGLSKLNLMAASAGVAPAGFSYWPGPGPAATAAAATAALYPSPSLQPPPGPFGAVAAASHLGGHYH
# How it was run: (§1)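 Human transcription factors carrying a GST fusion were produced in yeast, bound to glutathione beads, tagged with DNA barcodes and pooled together with a tag-only sample. Each pool was held with 200 nmole of a random double-stranded 16-mer DNA library in Tris/NaCl/DTT/glycerol buffer for 30 min at room temperature, then washed, crosslinked in 0.1% formaldehyde, proximity-ligated with BsaI/T4 ligase (1 h, 37 °C), PCR-amplified and sequenced on an Illumina NextSeq500. Binding signal is the read frequency of each hexamer for a given factor divided by its frequency in the tag-only sample.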
# ETV5 = ETV5 (Homo sapiens, UniProt P41161 1-510); settings: protein: recombinant; tags: N-terminal GST; dsDNA, one strand shown
# How it was run: as §1
# HSF1 = HSF1 (Homo sapiens, UniProt Q00613 1-529); settings: protein: recombinant; tags: N-terminal GST; chain copies: 3; dsDNA, one strand shown
# How it was run: as §1
# SPIC = biological target: T2, SPIC (Homo sapiens, UniProt Q8N5J4 1-248); settings: protein: recombinant; tags: N-terminal GST; dsDNA, one strand shown
# T2 sequence: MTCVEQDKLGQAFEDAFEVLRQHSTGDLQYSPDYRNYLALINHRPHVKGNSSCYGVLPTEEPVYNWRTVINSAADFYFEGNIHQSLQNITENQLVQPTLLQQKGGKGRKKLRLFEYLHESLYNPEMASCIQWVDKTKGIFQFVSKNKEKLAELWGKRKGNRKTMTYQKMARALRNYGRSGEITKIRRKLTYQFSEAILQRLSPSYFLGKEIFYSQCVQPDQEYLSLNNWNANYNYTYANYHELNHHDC
# How it was run: as §1
# ELF4 = ELF4 (Homo sapiens, UniProt Q99607 1-663); settings: protein: recombinant; tags: N-terminal GST; dsDNA, one strand shown
# How it was run: as §1
# ELK4 = biological target: T3, ELK4 (Homo sapiens, UniProt P28324-2 1-405); settings: protein: recombinant; tags: N-terminal GST; dsDNA, one strand shown
# T3 sequence: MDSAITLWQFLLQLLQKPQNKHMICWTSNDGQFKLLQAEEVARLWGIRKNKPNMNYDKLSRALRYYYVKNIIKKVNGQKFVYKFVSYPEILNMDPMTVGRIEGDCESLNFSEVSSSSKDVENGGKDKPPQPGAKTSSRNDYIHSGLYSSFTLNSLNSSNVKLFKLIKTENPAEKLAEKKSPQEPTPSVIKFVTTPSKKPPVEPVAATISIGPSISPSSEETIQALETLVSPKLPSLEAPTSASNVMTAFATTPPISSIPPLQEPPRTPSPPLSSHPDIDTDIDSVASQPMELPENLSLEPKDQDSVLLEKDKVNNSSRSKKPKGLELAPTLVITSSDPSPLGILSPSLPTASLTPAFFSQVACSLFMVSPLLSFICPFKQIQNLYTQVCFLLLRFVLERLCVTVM
# How it was run: as §1
# ETV2 = biological target: T4, ETV2 (Homo sapiens, UniProt O00321 1-342); settings: protein: recombinant; tags: N-terminal GST; dsDNA, one strand shown
# T4 sequence: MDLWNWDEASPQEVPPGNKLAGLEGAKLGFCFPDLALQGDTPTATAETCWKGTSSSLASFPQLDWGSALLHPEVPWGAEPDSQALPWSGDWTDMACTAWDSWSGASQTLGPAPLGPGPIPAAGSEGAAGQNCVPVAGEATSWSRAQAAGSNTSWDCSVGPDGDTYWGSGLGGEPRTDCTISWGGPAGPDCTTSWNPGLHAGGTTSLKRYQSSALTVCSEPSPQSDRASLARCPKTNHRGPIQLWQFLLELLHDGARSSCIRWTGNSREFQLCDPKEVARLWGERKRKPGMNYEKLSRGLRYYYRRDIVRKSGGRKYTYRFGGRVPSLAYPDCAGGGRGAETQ
# How it was run: as §1
# ELF3 = biological target: T5, ELF3 (Homo sapiens, UniProt P78545 1-371); settings: protein: recombinant; tags: N-terminal GST; dsDNA, one strand shown
# T5 sequence: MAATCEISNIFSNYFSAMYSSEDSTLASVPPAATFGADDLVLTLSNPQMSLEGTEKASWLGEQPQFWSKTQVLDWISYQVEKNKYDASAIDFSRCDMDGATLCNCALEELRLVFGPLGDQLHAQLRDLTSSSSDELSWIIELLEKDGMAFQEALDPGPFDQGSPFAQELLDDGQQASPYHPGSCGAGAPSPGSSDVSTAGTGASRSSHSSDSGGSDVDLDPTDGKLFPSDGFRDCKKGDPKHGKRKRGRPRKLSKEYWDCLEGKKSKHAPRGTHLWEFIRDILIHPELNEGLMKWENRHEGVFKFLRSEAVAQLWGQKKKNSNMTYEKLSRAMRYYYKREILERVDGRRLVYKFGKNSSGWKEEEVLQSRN
# How it was run: as §1
# CRX = CRX (Homo sapiens, UniProt O43186 1-299); settings: protein: recombinant; tags: N-terminal GST; dsDNA, one strand shown
# How it was run: as §1
# ETV1 = ETV1 (Homo sapiens, UniProt P50549 1-477); settings: protein: recombinant; tags: N-terminal GST; dsDNA, one strand shown
# How it was run: as §1
# ERF = biological target: T6, ERF (Homo sapiens, UniProt P50548 1-548); settings: protein: recombinant; tags: N-terminal GST; dsDNA, one strand shown
# T6 sequence: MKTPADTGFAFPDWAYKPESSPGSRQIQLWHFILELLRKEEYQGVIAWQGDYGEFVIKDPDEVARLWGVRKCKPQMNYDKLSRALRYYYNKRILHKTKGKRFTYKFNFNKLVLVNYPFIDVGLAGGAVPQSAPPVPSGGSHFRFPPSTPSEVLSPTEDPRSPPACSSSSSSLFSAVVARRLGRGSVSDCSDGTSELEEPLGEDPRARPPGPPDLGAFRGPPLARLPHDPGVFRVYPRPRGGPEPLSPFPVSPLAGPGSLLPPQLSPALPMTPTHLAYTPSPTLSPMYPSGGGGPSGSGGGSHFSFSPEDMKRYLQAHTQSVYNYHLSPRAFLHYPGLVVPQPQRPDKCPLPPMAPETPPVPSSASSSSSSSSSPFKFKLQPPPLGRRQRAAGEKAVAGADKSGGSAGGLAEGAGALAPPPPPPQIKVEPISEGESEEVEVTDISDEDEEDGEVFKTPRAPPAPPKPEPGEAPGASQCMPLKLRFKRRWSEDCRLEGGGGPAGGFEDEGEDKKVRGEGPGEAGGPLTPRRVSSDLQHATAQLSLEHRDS
# How it was run: as §1
# ETV3L = biological target: T7, ETV3L (Homo sapiens, UniProt Q6ZN32 1-361); settings: protein: recombinant; tags: N-terminal GST; dsDNA, one strand shown
# T7 sequence: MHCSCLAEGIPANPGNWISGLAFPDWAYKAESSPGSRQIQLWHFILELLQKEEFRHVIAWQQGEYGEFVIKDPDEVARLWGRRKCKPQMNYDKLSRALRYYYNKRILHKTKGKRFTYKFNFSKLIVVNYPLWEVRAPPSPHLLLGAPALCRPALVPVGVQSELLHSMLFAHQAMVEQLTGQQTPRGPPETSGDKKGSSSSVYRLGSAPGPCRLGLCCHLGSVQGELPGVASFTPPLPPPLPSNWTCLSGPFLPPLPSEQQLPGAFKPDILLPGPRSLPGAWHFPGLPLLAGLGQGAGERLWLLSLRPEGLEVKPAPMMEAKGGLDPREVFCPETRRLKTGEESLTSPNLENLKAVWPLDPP
# How it was run: as §1
# ETS2 = biological target: T8, ETS2 (Homo sapiens, UniProt P15036 1-469); settings: protein: recombinant; tags: N-terminal GST; dsDNA, one strand shown
# T8 sequence: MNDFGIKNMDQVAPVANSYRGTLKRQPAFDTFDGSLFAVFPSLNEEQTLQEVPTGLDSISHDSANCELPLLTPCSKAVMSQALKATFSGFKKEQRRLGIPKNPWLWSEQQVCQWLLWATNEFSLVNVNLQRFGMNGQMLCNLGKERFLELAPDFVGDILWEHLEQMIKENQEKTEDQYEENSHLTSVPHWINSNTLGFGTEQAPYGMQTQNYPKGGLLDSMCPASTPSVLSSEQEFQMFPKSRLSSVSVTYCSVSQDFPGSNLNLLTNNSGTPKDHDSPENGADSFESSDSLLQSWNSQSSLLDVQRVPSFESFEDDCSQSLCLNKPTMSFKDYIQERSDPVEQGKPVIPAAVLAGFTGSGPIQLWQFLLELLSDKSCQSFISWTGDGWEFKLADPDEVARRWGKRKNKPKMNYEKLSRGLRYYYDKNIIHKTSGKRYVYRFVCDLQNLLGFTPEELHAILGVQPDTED
# How it was run: as §1
# SPDEF = biological target: T9, SPDEF (Homo sapiens, UniProt O95238 1-335); settings: protein: recombinant; tags: N-terminal GST; dsDNA, one strand shown
# T9 sequence: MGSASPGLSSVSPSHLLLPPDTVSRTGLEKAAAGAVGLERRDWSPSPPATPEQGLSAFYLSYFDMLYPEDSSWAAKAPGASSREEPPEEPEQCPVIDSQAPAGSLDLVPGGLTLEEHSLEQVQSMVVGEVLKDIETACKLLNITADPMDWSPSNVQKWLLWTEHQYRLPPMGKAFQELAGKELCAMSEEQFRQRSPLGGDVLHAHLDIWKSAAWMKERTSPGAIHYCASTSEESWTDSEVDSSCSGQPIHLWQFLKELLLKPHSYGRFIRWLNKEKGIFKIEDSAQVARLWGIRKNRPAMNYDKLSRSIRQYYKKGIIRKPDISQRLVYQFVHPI
# How it was run: as §1
# ETV7 = biological target: T10, ETV7 (Homo sapiens, UniProt Q9Y603 1-341); settings: protein: recombinant; tags: N-terminal GST; dsDNA, one strand shown
# T10 sequence: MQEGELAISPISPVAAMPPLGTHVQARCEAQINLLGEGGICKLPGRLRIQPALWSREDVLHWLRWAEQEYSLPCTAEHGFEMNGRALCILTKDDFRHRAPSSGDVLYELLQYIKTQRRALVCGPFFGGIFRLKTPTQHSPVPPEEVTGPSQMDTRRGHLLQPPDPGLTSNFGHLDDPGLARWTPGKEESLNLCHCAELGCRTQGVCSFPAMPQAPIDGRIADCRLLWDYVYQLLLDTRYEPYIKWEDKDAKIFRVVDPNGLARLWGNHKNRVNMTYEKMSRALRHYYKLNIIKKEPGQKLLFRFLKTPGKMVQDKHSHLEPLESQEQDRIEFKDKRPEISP
# How it was run: as §1
# ELF5 = biological target: T11, ELF5 (Homo sapiens, UniProt Q9UKW6-2 1-255); settings: protein: recombinant; tags: N-terminal GST; dsDNA, one strand shown
# T11 sequence: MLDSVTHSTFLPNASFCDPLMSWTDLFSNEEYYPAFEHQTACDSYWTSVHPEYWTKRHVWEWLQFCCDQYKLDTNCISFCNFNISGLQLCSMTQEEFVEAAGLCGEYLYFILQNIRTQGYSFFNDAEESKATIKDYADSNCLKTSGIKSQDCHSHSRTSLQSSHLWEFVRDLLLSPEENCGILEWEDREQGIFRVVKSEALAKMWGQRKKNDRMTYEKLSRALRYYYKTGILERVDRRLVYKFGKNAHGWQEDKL
# How it was run: as §1
# ETV3 = biological target: T12, ETV3 (Homo sapiens, UniProt P41162-2 1-143); settings: protein: recombinant; tags: N-terminal GST; dsDNA, one strand shown
# T12 sequence: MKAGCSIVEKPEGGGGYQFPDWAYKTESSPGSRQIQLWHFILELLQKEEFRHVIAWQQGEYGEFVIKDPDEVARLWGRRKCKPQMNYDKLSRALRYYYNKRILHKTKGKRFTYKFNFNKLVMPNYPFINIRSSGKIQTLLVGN
# How it was run: as §1
# ETV6 = ETV6 (Homo sapiens, UniProt P41212 1-452); settings: protein: recombinant; tags: N-terminal GST; dsDNA, one strand shown
# How it was run: as §1
# Sequence of ETV6 (P41212 whole entry): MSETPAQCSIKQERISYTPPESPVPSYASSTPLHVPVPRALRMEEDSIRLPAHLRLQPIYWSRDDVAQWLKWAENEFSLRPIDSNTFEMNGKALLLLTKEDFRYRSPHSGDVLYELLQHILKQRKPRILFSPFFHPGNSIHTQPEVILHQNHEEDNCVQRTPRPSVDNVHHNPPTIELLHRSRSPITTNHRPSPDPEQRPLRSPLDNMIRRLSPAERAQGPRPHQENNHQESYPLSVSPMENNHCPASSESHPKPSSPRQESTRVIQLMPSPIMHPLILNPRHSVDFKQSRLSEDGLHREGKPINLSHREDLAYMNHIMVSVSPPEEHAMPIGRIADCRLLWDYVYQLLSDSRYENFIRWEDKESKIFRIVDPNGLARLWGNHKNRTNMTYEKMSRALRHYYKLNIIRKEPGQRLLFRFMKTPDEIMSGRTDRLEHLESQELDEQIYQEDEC
# Sequence of ETV5 (P41161 whole entry): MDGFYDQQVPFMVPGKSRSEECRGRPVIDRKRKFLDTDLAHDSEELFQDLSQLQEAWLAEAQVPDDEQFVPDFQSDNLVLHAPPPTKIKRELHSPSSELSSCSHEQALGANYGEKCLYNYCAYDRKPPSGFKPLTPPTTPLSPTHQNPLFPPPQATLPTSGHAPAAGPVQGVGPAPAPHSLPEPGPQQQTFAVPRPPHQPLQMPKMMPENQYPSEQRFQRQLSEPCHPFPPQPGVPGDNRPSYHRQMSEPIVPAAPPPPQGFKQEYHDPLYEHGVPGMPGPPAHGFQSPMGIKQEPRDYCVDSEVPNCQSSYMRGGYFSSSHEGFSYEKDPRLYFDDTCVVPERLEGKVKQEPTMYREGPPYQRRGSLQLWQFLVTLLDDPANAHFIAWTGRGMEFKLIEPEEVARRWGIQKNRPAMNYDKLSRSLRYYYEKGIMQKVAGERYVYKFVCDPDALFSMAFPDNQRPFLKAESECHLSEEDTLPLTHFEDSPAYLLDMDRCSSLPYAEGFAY
# Sequence of HSF1 (Q00613 whole entry): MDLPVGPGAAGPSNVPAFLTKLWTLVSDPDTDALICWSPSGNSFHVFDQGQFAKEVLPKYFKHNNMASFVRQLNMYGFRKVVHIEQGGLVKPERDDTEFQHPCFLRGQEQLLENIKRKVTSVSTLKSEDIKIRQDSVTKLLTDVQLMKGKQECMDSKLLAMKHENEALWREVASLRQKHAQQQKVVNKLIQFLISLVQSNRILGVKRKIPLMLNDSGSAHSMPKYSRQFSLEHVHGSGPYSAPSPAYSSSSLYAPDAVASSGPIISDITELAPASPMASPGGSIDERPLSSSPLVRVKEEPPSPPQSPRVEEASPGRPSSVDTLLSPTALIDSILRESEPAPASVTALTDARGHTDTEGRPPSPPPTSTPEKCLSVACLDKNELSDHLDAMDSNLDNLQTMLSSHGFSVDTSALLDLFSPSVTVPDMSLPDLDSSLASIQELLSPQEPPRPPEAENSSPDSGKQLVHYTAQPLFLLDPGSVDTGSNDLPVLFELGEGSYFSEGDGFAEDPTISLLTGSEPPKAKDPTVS
# Sequence of ELF4 (Q99607 whole entry): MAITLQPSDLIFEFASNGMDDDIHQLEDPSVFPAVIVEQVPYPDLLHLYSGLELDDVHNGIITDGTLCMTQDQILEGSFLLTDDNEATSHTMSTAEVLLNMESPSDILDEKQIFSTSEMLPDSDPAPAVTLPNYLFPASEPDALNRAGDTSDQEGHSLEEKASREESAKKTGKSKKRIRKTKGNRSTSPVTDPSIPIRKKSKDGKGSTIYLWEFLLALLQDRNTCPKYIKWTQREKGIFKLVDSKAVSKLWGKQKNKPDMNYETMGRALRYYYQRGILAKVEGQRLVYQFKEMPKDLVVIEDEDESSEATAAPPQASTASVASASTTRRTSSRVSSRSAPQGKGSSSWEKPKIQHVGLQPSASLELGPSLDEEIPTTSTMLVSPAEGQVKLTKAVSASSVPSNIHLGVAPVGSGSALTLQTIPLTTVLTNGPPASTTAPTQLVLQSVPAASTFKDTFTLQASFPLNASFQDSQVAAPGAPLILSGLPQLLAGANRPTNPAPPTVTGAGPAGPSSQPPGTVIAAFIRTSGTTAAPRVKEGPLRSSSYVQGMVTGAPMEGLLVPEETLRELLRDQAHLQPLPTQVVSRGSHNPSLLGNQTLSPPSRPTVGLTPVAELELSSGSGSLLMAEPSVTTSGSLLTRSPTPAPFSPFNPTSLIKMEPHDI
# Sequence of CRX (O43186 whole entry): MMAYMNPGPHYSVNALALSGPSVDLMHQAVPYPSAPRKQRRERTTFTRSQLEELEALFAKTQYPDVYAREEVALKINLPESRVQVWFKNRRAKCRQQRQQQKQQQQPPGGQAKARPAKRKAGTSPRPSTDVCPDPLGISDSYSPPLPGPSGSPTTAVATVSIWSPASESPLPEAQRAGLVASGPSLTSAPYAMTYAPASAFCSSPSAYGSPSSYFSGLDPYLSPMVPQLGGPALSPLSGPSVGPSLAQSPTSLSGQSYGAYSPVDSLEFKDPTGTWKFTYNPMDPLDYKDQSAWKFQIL
# Sequence of ETV1 (P50549 whole entry): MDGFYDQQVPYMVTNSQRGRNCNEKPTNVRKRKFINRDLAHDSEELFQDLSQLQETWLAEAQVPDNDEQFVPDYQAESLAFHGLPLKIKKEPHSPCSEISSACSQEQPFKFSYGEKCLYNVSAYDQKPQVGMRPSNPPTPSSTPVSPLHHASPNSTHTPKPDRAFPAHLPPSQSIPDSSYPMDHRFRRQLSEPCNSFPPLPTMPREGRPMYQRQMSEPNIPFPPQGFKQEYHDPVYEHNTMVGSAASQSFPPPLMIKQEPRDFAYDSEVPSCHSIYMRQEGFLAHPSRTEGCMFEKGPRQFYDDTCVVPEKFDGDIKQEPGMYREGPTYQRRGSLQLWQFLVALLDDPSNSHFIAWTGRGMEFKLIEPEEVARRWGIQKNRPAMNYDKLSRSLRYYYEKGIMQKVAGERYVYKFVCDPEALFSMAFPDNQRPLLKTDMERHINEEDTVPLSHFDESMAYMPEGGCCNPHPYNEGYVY
sequence,measurement,setting,value
ACGAAA,binding signal,FEV,"1.15 fold enrichment (6-mer frequency, TF over GST control)"
same,binding signal,ETV5,"1.15 fold enrichment (6-mer frequency, TF over GST control)"
same,binding signal,HSF1,"1.44 fold enrichment (6-mer frequency, TF over GST control)"
same,binding signal,SPIC,"1.02 fold enrichment (6-mer frequency, TF over GST control)"
same,binding signal,ELF4,"1.16 fold enrichment (6-mer frequency, TF over GST control)"
same,binding signal,ELK4,"1.24 fold enrichment (6-mer frequency, TF over GST control)"
same,binding signal,ETV2,"1.13 fold enrichment (6-mer frequency, TF over GST control)"
same,binding signal,ELF3,"1.19 fold enrichment (6-mer frequency, TF over GST control)"
same,binding signal,CRX,"1.09 fold enrichment (6-mer frequency, TF over GST control)"
same,binding signal,ETV1,"1.12 fold enrichment (6-mer frequency, TF over GST control)"
same,binding signal,ERF,"1.34 fold enrichment (6-mer frequency, TF over GST control)"
same,binding signal,ETV3L,"1.13 fold enrichment (6-mer frequency, TF over GST control)"
same,binding signal,ETS2,"1.15 fold enrichment (6-mer frequency, TF over GST control)"
same,binding signal,SPDEF,"1.18 fold enrichment (6-mer frequency, TF over GST control)"
same,binding signal,ETV7,"1.23 fold enrichment (6-mer frequency, TF over GST control)"
same,binding signal,ELF5,"1.09 fold enrichment (6-mer frequency, TF over GST control)"
same,binding signal,ETV3,"1.03 fold enrichment (6-mer frequency, TF over GST control)"
same,binding signal,ETV6,"1.13 fold enrichment (6-mer frequency, TF over GST control)"
